GRK2 inh: compounds blocking aptamer binding on GRK2 – biochemical, human GRK2, bead flow cytometry, HTS, primary screen | Beta-adrenergic receptor kinase 1 (Homo sapiens), P25098 | FAM-aptamer displacement from GRK2 | inhibition of aptamer binding, % at 10 µM | 330,000 tested, 0.59% active | AID 488847, 2010;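 active = inhibition of aptamer binding above 40%, roughly 3 SD of noise, on plates passing a quality check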;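 note: median bead fluorescence of bound FAM aptamer so fluorescent compounds give negative values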
TLR4-MyD88 BLA: inhibitors of TLR4-MyD88 association in cells, primary screen, cell-based, HeLa CL3-4, BLA complementation, FRET ratio; HeLa CL3-4 TLR4/MyD88 BLA complementation; Toll-like receptor 4 (Homo sapiens) + Myeloid differentiation primary response protein …; AID 861, 2007; inhibition, % at 8.4 µM; 200,000 tested, 0.18% active; in the data active = inhibition above about 25%
NOD2 RIPK2 PPI: NOD2-RIPK2 binding disruptors in cells, primary screen, fluorescence, CHO cells, BLA complementation | CCF4 ratio | Receptor-interacting serine/threonine-protein kinase 2 (Homo sapiens), O43353 | AID 624267, 2012 | inhibition, % at 4.98 µM | 360,000 tested, 0.38% active; in the data active = inhibition above about 21%
Target sequence (O43353 whole entry, looked up): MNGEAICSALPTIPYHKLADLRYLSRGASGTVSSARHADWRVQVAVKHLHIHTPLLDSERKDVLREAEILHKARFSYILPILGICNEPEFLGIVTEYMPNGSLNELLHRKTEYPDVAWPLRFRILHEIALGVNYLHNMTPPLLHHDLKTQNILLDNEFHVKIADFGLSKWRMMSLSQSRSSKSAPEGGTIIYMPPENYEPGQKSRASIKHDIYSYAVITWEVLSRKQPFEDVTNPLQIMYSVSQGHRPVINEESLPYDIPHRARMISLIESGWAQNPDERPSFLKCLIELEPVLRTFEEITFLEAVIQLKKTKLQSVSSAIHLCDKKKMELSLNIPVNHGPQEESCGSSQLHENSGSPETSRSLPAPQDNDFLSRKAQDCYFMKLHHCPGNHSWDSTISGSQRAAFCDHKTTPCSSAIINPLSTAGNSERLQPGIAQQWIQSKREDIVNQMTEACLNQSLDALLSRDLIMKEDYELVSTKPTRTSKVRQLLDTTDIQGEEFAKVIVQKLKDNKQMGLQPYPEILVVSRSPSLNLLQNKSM
TMEM16A act: TMEM16A chloride channel activators or potentiators, primary screen, cell-based, HTS; AID 623877, 2012; 340,000 tested, 0.3% active; B-score at 10 µM; HEK293 TMEM16A/YFP-H148Q/I152L, iodide quench fluorescence; stronger effect = lower value; Anoctamin-1 (Mus musculus), Q8BHY3;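 active = fluorescence-ratio B-score plate-corrected deviation score at least 3 library SD below zero, with starting fluorescence score within 5 deviations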;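 note: channel opened by trigger with iodide after compound preincubation; score built on the fluorescence ratio of max minus min over baseline; more negative score means more quench and so TMEM16A activation or potentiation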
TLR9-MyD88 inh: inhibitors of TLR9-MyD88 association in cells, primary screen, cell-based, CHO, BLA complementation, fluorescence | 340,000 tested, 0.21% active | CCF4 FRET ratio | Toll-like receptor 9 (Homo sapiens) + Myeloid differentiation primary response protein … | inhibition, % at 4.98 µM;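 active = inhibition above the mean over all tested compounds plus 3 SD, cut at about 21% in these data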
TMEM16A inh: TMEM16A chloride channel inhibitors, primary screen, cell-based, HTS; Anoctamin-1 (Mus musculus), Q8BHY3; HEK293 TMEM16A/YFP iodide influx fluorescence, ionomycin; normalized B-score (activity score, 25-100; higher = stronger inhibition) at 10 µM; 310,000 tested, 1.2% active;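 active = ratio plate-corrected score three or more library SD toward inhibition, starting fluorescence score within five deviations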;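 note: score derived from kinetic fluorescence span divided by baseline fluorescence per well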
NOD2-RIPK2 conf: NOD2-RIPK2 binding disruptors, retest, confirmation, fluorescence, CHO cells, BLA complementation, triplicate; shares compounds with NOD2 RIPK2 PPI; CCF4 FRET; inhibition, % at 4.98 µM; 1,200 tested, 70% active;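 active = mean inhibition across replicates above a set limit taken from the earlier primary screen, cut at about 21% in these data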
BLA counter: counter-screen for NOD2-RIPK2 interaction inhibitors: BLA reporter; 1,200 tested, 57% active; shares compounds with NOD2 RIPK2 PPI; CHO BLA reporter, CCF4 FRET ratio, counterscreen; inhibition, % at 4.98 µM; AID 624371;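 active = mean inhibition above the low-control mean inhibition plus three low-control SD, cut at about 11% in these data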
Numbers stand for hits; - = inactive; . = no result given. An excerpt weighted towards active compounds, which were near 2.2% of everything screened.

SMILES	GRK2 inh	TLR4-MyD88 BLA	NOD2 RIPK2 PPI	TMEM16A act	TLR9-MyD88 inh	TMEM16A inh	NOD2-RIPK2 conf	BLA counter
CC1NS(=O)(=O)c2cc([N+](=O)[O-])ccc21 (centres undefined)	.	.	-	.	.	.	.	.
COc1ccc(C(=O)C(CN2CCOCC2)c2ccccc2)cc1F (centres undefined)	.	-	58	-	-	.	-	-
Cc1c(C(=O)Nc2ccccc2)c2ccc(C(F)(F)F)cc2n1O	-	.	34	-	.	-	28	-
COc1ccc(NC(=O)C(c2cc3ccccc3o2)n2c(=O)c(-c3cc4ccccc4[nH]3)nc3ccccc32)cc1 (centres undefined)	.	.	51	.	.	.	46	68
COc1cc2cc[n+](Cc3ccc([N+](=O)[O-])cc3)cc2cc1OC	-	.	-	-	-	-	.	.
O=S(=O)(c1cccs1)N1CCN(CC(O)COc2cccc(Br)c2)CC1 (centres undefined)	-	-	22	-	-	-	-	-
CCN(CC)c1ccc(C=C(c2nnnn2-c2ccccc2)c2nnnn2-c2ccccc2)cc1	-	-	26.9	-	-	-	30.3	30.0
CCC(=O)c1ccc(N2CCN(C(=O)c3ccc(Br)cc3)CC2)c(F)c1	-	-	-	-	-	-	.	.
C=C(C)Cn1c2ccc(NC(=O)NCc3ccc(F)cc3)cc2c(=O)n1C	.	.	-	.	.	.	.	.
Cc1noc(C)c1COc1ccc(C(=O)NNC(=O)c2ccccc2F)cc1	-	.	-	-	-	.	.	.
Cc1cccc(S(=O)(=O)N(C)C[C@@H]2OCc3cnnn3CCCC(=O)N([C@@H](C)CO)C[C@@H]2C)c1	.	.	-	.	-	.	.	.
O=C1Nc2cc(C(=O)NCCN3CCCCCC3)ccc2S/C1=C/c1ccccc1F	.	.	22	.	-	.	49	51
COc1ccc(C)cc1-n1nnnc1SCc1nc(N)nc(N(C)C)n1	.	.	-	.	.	.	.	.
O=C(CCCc1nc(-c2ccccc2)no1)Nc1cccnc1	-	-	-	-	-	-	.	.
Cc1cc(C)nc(CCNC(=O)c2cc(COc3ccccc3)on2)n1	-	.	-	-	-	-	.	.
O=C(Nc1ccc(Cl)cc1)Nc1ccc2c(c1)N1CCN=C1S2	-	-	22	-	-	-	36	19
Cc1cccc(C)c1NC(=O)C(c1ccc(-c2ccccc2)cc1)n1c(=O)c(-c2cc3ccccc3[nH]2)nc2ccccc21 (centres undefined)	.	.	42.5	.	.	.	39.2	65.8
COc1ccc(N=N/C(=C\O)C(=O)c2cccs2)cc1	-	-	-	-	-	-	.	.
O=[N+]([O-])/C=C\c1ccc(N2CCOCC2)cc1	-	.	45	-	-	-	43	-
O=C1C(O)=CC(=C(c2ccccc2)c2ccccc2)c2ccccc21	.	.	34.3	-	-	.	-	-
CCCCCCCCCc1nc2sc3c(c2c(=O)n1NC(=O)c1ccc([N+](=O)[O-])cc1)CC(C)(C)OC3	-	-	32	-	-	-	-	-
O=C(CSc1ccc([N+](=O)[O-])cc1)Nc1cccc(S(=O)(=O)N2CCOCC2)c1	-	.	40.8	-	-	.	-	-
O=c1c(O)c(-c2ccccc2)oc2cc(O)ccc12	.	.	24.6	.	.	.	32.1	29.4
CCOC(=O)[C@H]1[C@H]2COc3ccc(Br)cc3[C@@H]2N2C(=O)CN(Cc3ccc(F)cc3)C(=O)[C@@]12C	-	.	-	-	-	.	.	.
CN1C(=O)[C@H]2[C@@H](c3ccc(F)cc3)N3C(=O)c4ccccc4NC(=O)[C@@]3(C)[C@H]2C1=O	-	.	22.5	-	-	-	-	-
SMILES	GRK2 inh	TLR4-MyD88 BLA	NOD2 RIPK2 PPI	TMEM16A act	TLR9-MyD88 inh	TMEM16A inh	NOD2-RIPK2 conf	BLA counter
CC(=O)Nc1ccc(NC(=O)c2cc(-c3ccc(F)cc3C)n[nH]2)cc1	.	.	28	.	.	.	-	-
CCCc1cc(-c2ccc3c(c2)COc2c4ccccc4nn2-3)on1	-	.	-	-	-	-	.	.
COCCCNC(=O)c1c(N)n(-c2ccccc2)c2nc3ccccc3nc12	-	.	-	-	.	-	.	.
COc1ccccc1-c1cc(C(F)(F)F)nc(S(C)(=O)=O)n1	-	-	24.9	-	26.2	-	41.0	-
Cc1c(C)c2ccc(OCC(=O)Nc3nccs3)cc2oc1=O	-	.	-	-	-	-	.	.
CN1CCN(c2ccc(S(=O)(=O)N3CCCCC3)cc2NC(=O)/C=C/c2ccc(Cl)c([N+](=O)[O-])c2)CC1	-	.	22.0	-	-	-	30.3	-
Cc1ccccc1NC(=O)C1C2CC/C=C\CCC21 (centres undefined)	-	-	27.1	-	-	-	-	-
O=C(CN1CCN(S(=O)(=O)c2ccc(C(F)(F)F)cc2)CC1)N1CCNC1=O	-	.	-	-	-	.	.	.
O=C(NCc1ccccc1)c1ccc(NC(=O)C2CCC2)cc1	.	.	-	.	-	.	.	.
CCC(C)(C)c1ccc(OCCCC[n+]2ccccc2)c(C(C)(C)CC)c1	-	-	-	-	-	-	.	.
O=C1c2ccccc2C(=O)c2c(Nc3ccc(CCO)cc3)ccc(O)c21	-	.	-	-	-	-	.	.
CC(C)C[C@H]1CN=C(Nc2ccccc2)N1CC1CCCC1	-	.	-	-	-	-	.	.
Cc1cn([C@H]2C[C@H](O)[C@@H](/C=C/C(=O)NCCN3CCCCC3)O2)c(=O)[nH]c1=O	.	.	61.4	.	.	.	-	-
O=C(CCc1ccccc1)NNC(=O)c1ccc(Cl)cc1	-	.	-	-	-	-	.	.
Cc1ccc(S(=O)(=O)N2CCOC2CNC(=O)C(=O)NCCCc2ccccc2)cc1 (centres undefined)	-	.	-	-	-	-	.	.
CC(=O)Nc1ccccc1C(=O)C(=O)Nc1cccc(C(=O)NCc2ccccc2)c1	-	-	-	-	-	-	.	.
Cc1cc2nc(-c3nnnn3Cc3ccccc3)c(=O)[nH]c2cc1C	.	.	23.3	.	.	.	-	14.7
O=C(C1=NN(c2ccccc2)C2C(=O)N(c3ccccc3)C(=O)C12)c1ccccc1 (centres undefined)	-	-	-	-	-	-	.	.
O=C(C1CCN(C2CCN(CC3CC=CCC3)CC2)CC1)N1CCOCC1 (centres undefined)	-	-	-	-	-	-	.	.
COc1cc(/C=C(/C#N)C(=O)Nc2ccccc2)ccc1OCc1ccc(C(=O)O)cc1	-	-	-	-	-	-	.	.

Assay outcomes deposited in PubChem by several laboratories.
